Only some compounds are listed: those with a hit (about 15% of all), similar ones and a draw of the others.
ALOX12 inh: ALOX12 (human) lipoxygenase inhibition | 580,000 compounds, 1.1% hits | AID 1671190 | P18054 | Potency, µM (top dose mostly 108 µM), for inactives: at the top dose activity change, negative = inhibition, most hits filed as inhibitors | purified 12hLO, xylenol orange hydroperoxide absorbance
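Purified human 12hLO (150 nM final) in 25 mM Hepes, 0.01% Triton X-100, pH 7.0 was preincubated 15 min at room temperature with compound. Then 40 uM arachidonic acid was added, 30 min. Hydroperoxide was read by Fe-XO absorbance ratio 573/405 nm.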
ELG1 repair inh: blocks ELG1-dependent DNA repair in HEK293T cells | HEK293T ELG1-luciferase reporter, luminescence, 16 h; DNA damage induced by 5-fluorouridine | Potency, µM (series often up to 46.1 µM), without a hit: top-dose activity change, negative = inhibition, most hits filed as inhibitors | 330,000 compounds, 2.3% hits; also: nearly all actives have a fitted effect of over 55% in size
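Quantitative HTS, concentration-response format. 2,000 cells/well co-treated with 5-fluorouridine and compound, 16 hr in 5% CO2 at 37 °C; ONE-Glo luminescence read after 30 min.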
RORgamma inh: inhibitors of mouse ROR gamma transcriptional activity; P51450; 310,000 compounds, 5.4% hits; Drosophila S2 Gal4-RORgamma UAS-luciferase reporter, 20 h; Potency, µM (titrated, usually from 53.6 µM), without a hit: at the highest dose activity change, negative = inhibition, actives largely listed as inhibitors; AID 2551; also: nearly all actives have a fitted effect of over 60% in size
Target sequence (P51450 whole entry, looked up, the tested form may be a part): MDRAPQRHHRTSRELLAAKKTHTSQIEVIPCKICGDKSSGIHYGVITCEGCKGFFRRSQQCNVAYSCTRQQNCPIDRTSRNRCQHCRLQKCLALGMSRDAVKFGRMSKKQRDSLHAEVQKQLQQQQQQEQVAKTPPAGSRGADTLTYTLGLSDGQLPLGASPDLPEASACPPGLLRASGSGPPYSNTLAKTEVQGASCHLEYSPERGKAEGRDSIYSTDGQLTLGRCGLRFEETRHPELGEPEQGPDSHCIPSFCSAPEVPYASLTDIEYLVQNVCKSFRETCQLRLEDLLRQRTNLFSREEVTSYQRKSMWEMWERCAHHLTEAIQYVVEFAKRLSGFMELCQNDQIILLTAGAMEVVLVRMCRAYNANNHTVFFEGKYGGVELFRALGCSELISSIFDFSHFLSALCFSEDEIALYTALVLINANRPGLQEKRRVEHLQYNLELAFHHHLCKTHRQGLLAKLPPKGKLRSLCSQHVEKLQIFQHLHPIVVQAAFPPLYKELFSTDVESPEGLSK
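ROR gamma transcriptional activity was tracked as Gal4-UAS luciferase output in stably transfected Drosophila Schneider cells, with compound added 1 hr before 700 uM copper sulfate induction and a 20 hr ambient-temperature incubation.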
TDP1 cell noCPT: qHTS for Inhibitors of human tyrosyl-DNA phosphodiesterase 1 (TDP1): qHTS in cells in absence of CPT; AID 686978, 2013; 420,000 compounds, 15% hits; Potency, µM (series often up to 46.2 µM), inactives show top-dose activity change, negative = growth inhibition, hits mostly inhibitors; DT40 Tdp1-/- hTDP1 cells, no CPT, ATP luminescence, 48 h; also: nearly all actives have a fitted effect of over 55% in size
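Luminescent ATP content (CellTiter-Glo) served as the growth readout. Knockout chicken DT40 cells expressing human TDP1 were exposed to compounds without camptothecin for a minimum 48 hr at 37 °C.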
Gal4-VP16 FLuc: Gal4-VP16 reporter inhibition counter-screen; Drosophila S2 Gal4-VP16 UAS-luciferase, luminescence, 20 h; Potency, µM (highest dose often 53.6 µM), without a hit: top-dose activity, negative = inhibition, actives largely listed as inhibitors; 310,000 compounds, 3.5% hits; AID 2546;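 also: Gal4-VP16 expression switched on by copper sulfate through the metallothionein promoter; nearly all actives have a fitted effect of over 50% in size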
TDP1 cell CPT: growth inhibition of DT40 Tdp1-/-;hTDP1 cells with camptothecin (screen for TDP1 inhibitors) | chicken DT40 Tdp1-/-;hTDP1 cells + 20 nM CPT, ATP luminescence, 48 h | 420,000 compounds, 12% hits | AID 686979 | Potency, µM (titrated, usually from 46.2 µM), for inactives: at the highest dose activity change, negative = growth inhibition, usual class: inhibitors; also: nearly all actives have a fitted effect of over 55% in size
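Chicken DT40 Tdp1-/- cells complemented with human TDP1, 400 cells/well, exposed to compounds plus 20 nM camptothecin for at least 48 h at 37 C; viability read as ATP content by CellTiter-Glo luminescence.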
The depositor's hits bear a star; ? = inconclusive; . = not tested or not shown; [ ] = another dose, or the depositor's remark. Calls follow the shape of the dose curve; as a rule, active = well fitted curve in the direction sought with a large enough effect; inconclusive = small, poorly fitted or top-dose-only effect, or another doubt; inactive = no such curve, though single readings can be large; an effect the other way counts as inactive or inconclusive. % is scaled to controls: 0 for no effect and ±100 for the full control effect; potency is read from the fitted curve at half-maximal effect.

SMILES	ALOX12 inh	ELG1 repair inh	RORgamma inh	TDP1 cell noCPT	Gal4-VP16 FLuc	TDP1 cell CPT
CCN(CC)CCNCc1cc(Br)ccc1OCC(=O)NCc1ccccc1	28.2µM*	10.4%	22.0%	1.4%	-0.7%	-1.7%
CCCCc1nnc2c(N(C)S(=O)(=O)c3ccc(C)cc3)nc3ccccc3n12	-12.4%	15.7%	18.7%	?	-2.2%	-27.3%
O=C(C[n+]1ccc2ccccc2c1)c1cccc2ccccc12	?	?	4.6%	8.2µM*	-0.1%	13µM*
COc1cccc(-c2nnc(SCC(=O)N(C)c3ccccc3)o2)c1	-3.3%	.	.	10.3µM*	.	?
Cc1cc(C)[n+]2n1C(=O)C(c1ccccc1)=C2[O-]	-5.3%	?	-3.3%	2.1%	3.4%	-4.1%
Cc1cnc(NC(=O)C(C)(C)Oc2cc(Cl)ccc2Cl)s1	36.8%	.	.	.	.	.
CCn1c(-c2c(Cl)c(C)nn2C)n[nH]c1=S	?	-15.5%	?	-4.2%	-27.2%	7.0%
COc1ccccc1N1CCN(CC(=O)c2c(C)[nH]c3cc(C)ccc23)CC1	?	?	17.3%	18.4µM*	-7.8%	?
CC1CCN(S(=O)(=O)c2ccc3nc(-c4ccccn4)cc(C(=O)NCCN(C)Cc4ccccc4)c3c2)CC1	161.7%	13.6%	-10.1%	5.8µM*	1.9%	7.31µM*
Cc1ccccc1NC(=O)CSc1nc(N)c(C#N)cc1C#N	0.0%	5.7%	-29.2%	-5.4%	3.3%	-9.1%
Cc1ccc(C2CCN(C(=S)NC3CCCCC3)C2)cc1 (configuration not stated)	?	?	?	18.4µM*	?	?
CCCCCn1nc(C(=O)Nc2ccc(F)cc2)c2ccccc2c1=O	-1.8%	.	.	.	.	.
CNC(=O)c1c(NC(=O)c2ccc(S(=O)(=O)N3CCCC(C)C3)cc2)sc2c1CCC2 (configuration not stated)	-21.0%	.	.	18.4µM*	.	20.6µM*
CCOC(=O)CSc1nnc(-c2cc(OC)c(OC)c(OC)c2)o1	481.0%	2.6%	-23.1%	-7.0%	-9.5%	?
N#CCC(=O)N/N=C/c1cn(Cc2ccccc2C#N)c2ccccc12	?	17.3%	-14.2%	-23.1%	-10.2%	3.4%
CN(C)CCN(C)Cc1c2ccccc2c(CN(C)CCN(C)C)c2ccccc12	?	-8.4%	0.5%	18.4µM*	2.5%	18.4µM*
Cc1cc(C)c2c(n1)nn1c(NCCN3CCOCC3)cc(C)nc21	0.0%	3.5%	?	-1.8%	-3.8%	-4.0%
COc1ccccc1Cn1cc(C(=O)c2ccc(C)cc2)c(=O)c2cc(C)ccc21	-16.1%	.	.	7.31µM*	.	5.17µM*
Fc1ccccc1CNc1nc(NCC2CC2)nc2ccsc12	?	.	.	16.4µM*	.	14.6µM*
COc1cc(C(=O)OCCc2c(C)nc3nc[nH]n3c2=O)cc(OC)c1OC	-27.5%	0.6%	-16.0%	1.0%	3.3%	10.3%
Cn1c(C(=O)Nc2ccc3c(c2)OCO3)cc2c(=O)n(C)c3ccccc3c21	-2.0%	?	?	?	-10.3%	-13.4%
Cc1cc(C)c2sc(N(Cc3cccnc3)C(=O)CCS(=O)(=O)c3ccccc3)nc2c1	?	.	.	2.91µM*	.	4.11µM*
O=C(NC1CCCCCC1)c1csc(N2CCN(c3ccccc3)CC2)n1	-17.0%	.	.	.	.	.
O=C(Cc1ccc([N+](=O)[O-])cc1)N1CCN=C1SCc1ccccc1	-18.9%	12.5%	-4.2%	-29.4%	-5.1%	-6.2%
O=C(Cc1ccccc1)Nc1nc(-c2cccs2)cs1	0.0%	?	-26.8%	-28.2%	17.4%	?
SMILES	ALOX12 inh	ELG1 repair inh	RORgamma inh	TDP1 cell noCPT	Gal4-VP16 FLuc	TDP1 cell CPT
COc1ccccc1-c1noc2nc(Nc3cccc(Cl)c3)ccc12	28.2µM*	.	.	.	.	.
CC(=O)Nc1ccc(NC(=O)c2csnn2)cc1	-0.3%	.	.	-6.2%	.	3.5%
Cc1c(CC(=O)NCc2cccc(Cl)c2)c(=O)oc2c(C)c(O)ccc12	-12.1%	.	.	.	.	.
Cc1ccc(N(C)C(=O)Cn2ncc3c([nH]c4ccccc43)c2=O)cc1C	-23.1%	.	.	?	.	11.6µM*
CCn1c2ccccc2c2cc(NC(=O)N3CCOCC3)ccc21	?	0.7%	42.6%	?	10.9%	-22.1%
O=C(OCc1nc2scc(-c3ccccc3)c2c(=O)[nH]1)c1cc(Cl)ccc1[N+](=O)[O-]	-24.2%	-13.0%	11.2µM*	-28.3%	?	?
CNC(=O)N1CCC(C2CCN(C(=O)CCc3ccc(OC)cc3)C2)CC1 (configuration not stated)	20.9%	.	.	.	.	.
O=C(C1CCCN(Cc2ccccc2Cl)C1)N1CCCCC1 (configuration not stated)	?	0.1%	17.9%	-24.0%	-3.3%	-9.9%
COc1cccc(CN2CC[C@H]3C(=O)NCCCCCCN(Cc4ccncc4)[C@@H]3C2)c1OC	149.1%	.	.	.	.	.
O=C(/C=C/c1ccc(S(=O)(=O)N2CCOCC2)cc1)NC(=S)Nc1ccc(Cl)cc1Cl	-17.8%	5.8%	11.2µM*	?	11.6%	?
COCCNc1nc(NCc2ccccc2F)c2sccc2n1	-24.2%	.	.	18.4µM*	.	18.4µM*
COc1cccc(C(=O)NC(=S)Nc2ccccc2N2CCCCC2)c1	39.8µM*	2.5%	2.51µM*	?	5.01µM*	?
N#Cc1nc(COc2ccc(-c3ccccc3)cc2)oc1N1CCC(C(N)=O)CC1	.	.	.	17.8µM*	.	12.6µM*
CCOC(=O)c1ccc(N2N=C(C)/C(=C/C=C/c3ccco3)C2=O)cc1	-15.4%	13.8%	41.9%	?	-10.6%	?
Cc1ccc(S(=O)(=O)N2CCCCC2)cc1NC(=O)c1cncc(Br)c1	1.9%	5.8µM*	.	?	.	?
CC(=O)c1cc(CC(=O)N2CCC3(CCCN(C(C)C)C3=O)C2)cs1 (configuration not stated)	3.0%	.	.	.	.	.
Fc1cccc(/C=N/Nc2nc3ccccc3[nH]2)c1	-3.6%	?	10µM*	?	?	?
CC1CCN(C(=O)C2CCCN(c3ncnc4c3nc3n4CCCCC3)C2)CC1 (configuration not stated)	2.2%	-21.1%	4.2%	?	-1.5%	?
Cc1cc(C)cc(C(=O)NC(C)c2ccc(CC(C)C)cc2)c1 (configuration not stated)	-8.4%	.	.	.	.	.
CC(NC(=O)c1ccccc1)C(=O)OCn1nnc2ccccc2c1=O (configuration not stated)	427.3%	16.4%	.	14.9%	.	25.9µM*
CCCCCCCCCC[n+]1ccc(/C=C/c2c(C)[nH]c3ccccc23)cc1	.	.	.	0.398µM*	.	0.562µM*
